Sampled rows, rich in hits. Any-hit rate of the full collection: about 1.6%.
KCNQ2 block: inhibitors of rat KCNQ2 potassium channel; O88943; CHO-K1 KCNQ2, FluxOR thallium flux, 20 min; active compounds read low; B-score at 10 µM; 1.1% of 310,000 active;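 active = fluorescence ratio B-score at most minus 3 library SDs, with starting brightness B-score within 2 library SDs, cut at about -5.5 in these data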
Target sequence (O88943 whole entry, looked up): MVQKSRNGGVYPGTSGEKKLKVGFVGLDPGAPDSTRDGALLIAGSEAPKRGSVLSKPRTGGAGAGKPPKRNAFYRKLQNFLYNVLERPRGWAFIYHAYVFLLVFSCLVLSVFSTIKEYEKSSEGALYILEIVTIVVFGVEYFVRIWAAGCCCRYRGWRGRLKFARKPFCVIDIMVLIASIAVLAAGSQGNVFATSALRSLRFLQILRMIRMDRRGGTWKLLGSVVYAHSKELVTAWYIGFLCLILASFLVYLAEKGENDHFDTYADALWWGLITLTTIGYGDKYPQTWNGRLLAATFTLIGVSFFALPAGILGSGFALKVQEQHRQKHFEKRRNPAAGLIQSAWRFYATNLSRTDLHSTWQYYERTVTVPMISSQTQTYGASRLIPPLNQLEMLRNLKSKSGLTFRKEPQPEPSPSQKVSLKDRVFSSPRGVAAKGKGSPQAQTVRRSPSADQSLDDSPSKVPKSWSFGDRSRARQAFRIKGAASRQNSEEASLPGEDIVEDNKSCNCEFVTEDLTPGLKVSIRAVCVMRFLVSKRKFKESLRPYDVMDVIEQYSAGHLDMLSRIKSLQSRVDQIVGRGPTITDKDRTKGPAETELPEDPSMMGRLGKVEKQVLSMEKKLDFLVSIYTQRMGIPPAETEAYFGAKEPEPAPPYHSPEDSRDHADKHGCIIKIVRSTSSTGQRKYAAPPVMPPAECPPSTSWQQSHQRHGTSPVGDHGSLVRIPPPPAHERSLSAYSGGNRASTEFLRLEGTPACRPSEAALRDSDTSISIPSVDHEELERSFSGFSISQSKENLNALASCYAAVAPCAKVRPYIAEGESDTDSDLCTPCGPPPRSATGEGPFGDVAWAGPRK
KCNQ2 pot: KCNQ2 (rat) channel potentiation | O88943 | CHO-K1 KCNQ2, FluxOR thallium flux fluorescence; active compounds read high | B-score at 10 µM | 0.54% of 310,000 active | AID 2239;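 active = fluorescence ratio B-score at least 3 SD of library B-scores, with initial fluorescence B-score within 3 of them, cut at about 5.3 in these data; same plate scores as AID 2156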;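 also: B-score of peak minus minimum over baseline fluorescence ratio after K+ and Tl+ stimulus; positive B-score means potentiation of KCNQ2 with more thallium influx and brighter signal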
A number is an active result; n = inactive; x = no result given.

SMILES	KCNQ2 block	KCNQ2 pot
O=C(NCc1ccco1)c1ccc(N2CCCCC2)c([N+](=O)[O-])c1	n	n
Clc1ccc(CO/N=C/c2c(-c3ccccc3)nc3n2CCS3)c(Cl)c1	n	x
CNC(=O)CSc1nnc(-c2ccncc2)n1Cc1ccccc1	n	x
CCN(c1ccccc1)S(=O)(=O)c1cc(C(=O)Nc2ccc(Br)cc2)ccc1F	-6.2	n
COc1ccc(CCNC(=S)Nc2cccc3ccccc23)cc1	n	x
O=C(Oc1cccnc1)c1ccco1	n	x
COc1ccc(NC(=O)C(CC(C)C)NC(=O)c2ccccc2C)cn1 (stereo not given)	-7.69	n
Fc1cccc(NCCc2c[nH]c3ccccc23)n1	n	n
CC(C)(C)c1cc(C(=O)Nc2cccc3ccccc23)ccn1	-5.8	n
COc1cc2c(cc1NC(=O)CSc1nnc(Cc3cccs3)n1Cc1ccco1)oc1ccccc12	n	x
Cc1cc(C(=O)CSc2ccc(F)cc2)cc(C)c1OC(=S)N(C)C	-6	n
O=C(Cc1c(F)cccc1Cl)NNC(=S)Nc1ccc(S(=O)(=O)Nc2ncccn2)cc1	n	n
Cc1cc(S(=O)(=O)N2CCOCC2)ccc1OCC(=O)Nc1ccc(Br)cc1F	n	n
O=c1c2c3nc4ccccc4nc3n(/N=C/c3ccco3)c2ncn1CCC1=CCCCC1	-6.62	n
CCCn1c(C(O)c2cccc(OC)c2)nc2ccccc21 (stereo not given)	n	x
COc1cc(CNCCc2c[nH]c3ccccc23)cc(Cl)c1OCC(N)=O	n	n
Cc1ccc2c(c1)C1CN(C)CCC1N2CC(=O)N(C)c1ccccc1 (stereo not given)	n	5.6
O=C(COc1ccccc1)NC(=S)N1CCc2ccccc21	n	10
CN(CCc1ccccc1)C(=O)c1cc(COc2cccc(C(F)(F)F)c2)on1	-5.54	n
O=C(C1CC1)N1N=C(C2CCCCC2)CC1(O)C(F)(F)F (stereo not given)	n	x
CCOc1cc(CNc2ccc(N(C)C)cc2)cc(Br)c1OCC(=O)NC(C)(C)C	n	x
CCOC(=O)c1cc(C)n(S(=O)(=O)c2ccc(C)cc2)c1C	-6.56	n
O=C(NCCn1cc(SCc2ccc(F)cc2)c2ccccc21)c1c(F)cccc1F	n	n
Cc1ccc(NC2CCCN(C(=O)CCn3nccc3C)C2)cc1C (stereo not given)	n	x
CC(=O)Nc1sc2c(c1C#N)CCC(C)C2 (stereo not given)	n	n
SMILES	KCNQ2 block	KCNQ2 pot
CNc1ncnc2sc(-c3ccccc3)cc12	n	n
CCOC(=O)N1CCN(C(=O)CSc2nc3c([nH]c4ccccc43)c(=O)n2CC)CC1	n	n
C[C@@H]1CC=C[C@H]2[C@H]1C(=O)N(Cc1ccccc1)[C@H]2c1ccc2ccccc2c1Br	-7.54	n
CCn1ncc(/C=N/NC(=O)c2cc(Cl)ccc2OC)c1C	n	n
CCN1CCN(c2oc(COc3ccc(Cl)cc3)nc2C#N)CC1	n	x
Cc1ccc(NC(=O)c2cc(C(C)(C)C)nn2Cc2ccccc2)cc1	n	x
C/C(=N\OC(=O)Nc1ccc(Cl)cc1)c1ccc(F)c(F)c1	n	x
COc1ccc2nc(N=Nc3ccc(O)c4ccccc34)sc2c1	n	9.3
O=C(CSc1nc(C2CC2)nc2ccccc12)N1c2ccccc2Sc2ccccc21	-6.1	n
COc1ccc(OC)c(C(C)NC(=O)C23CC4CC(CC(C4)C2)C3)c1 (stereo not given)	n	n
CC(C)(C)c1cc(C(=O)Nc2ccc(F)cc2)n(Cc2ccc(F)cc2)n1	-5.9	n
C=CCc1cccc(/C=N/NC(=O)CNc2cccc3ccccc23)c1O	n	n
CN(C)CCC(=O)c1ccc(F)cc1	n	x
Cn1c(=O)c(S(=O)C2CCCCC2)c(O)c2ccccc21 (stereo not given)	n	n
O=C(Nc1csc(Cc2c(Cl)cccc2Cl)n1)NN1CCOCC1	n	6.1
Cc1noc(C)c1C(=O)NCc1ccccc1F	n	x
CCOC(=O)Cc1nnc(NC(=O)CCc2ccccc2)s1	n	x
COc1cc([N+](=O)[O-])c(OC)cc1SCc1n[nH]c(=S)n1-c1ccc(F)cc1	n	x
CCOP(=O)(OCC)C(Nc1ccc(C(=O)O)cc1)c1ccccc1 (stereo not given)	n	n
N#Cc1c(-c2ccc(C(F)(F)F)cc2)cc(-c2ccccc2)[nH]c1=S	n	5.4
